Compound activity as filed in PubChem.
Only some compounds are listed: those with a hit (about 1.6% of all), similar ones and a draw of the others.
Imprint erasure – inducers of genomic imprint erasure in mouse ES cells; mouse ES Peg3-LacZ reporter, beta-gal luminescence, 40 h; Potency, µM (doses to about 60.7 µM), without a hit: at the top dose activity change, positive = activation, usual class: activators; hit rate 0.02% among 110,000; AID 1948; further: potency means the concentration at half of the fitted maximal effect
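Readout: BetaGlo luminescence (5 min, room temp) for LacZ from the normally silent maternal Peg3 allele in female Peg3LacZ-Neo ES cells. Cells 300/well, 40 h, 37C, 5% CO2. Data normalized per plate to negative controls.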
HBB splicing – alters splicing of the hemoglobin beta chain | HBB splicing reporter cell assay, activation; EGFP reporter with mutant IVS2-654 intron; response scale: normalised to 500 nM splice-correcting PNA | Potency, µM (doses to about 46.1 µM), inactives show at the top dose activation, usual class: activators | hit rate 0.06% among 65,000 | AID 925; further: potency means the concentration at half of the fitted maximal effect; 0% is about no effect
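HeLa cells stably expressing EGFP interrupted by mutant beta-globin intron 2 (IVS2-654), 500/well in 2% FCS. Treated with compound for 2 days at 37C. Splicing correction scored as total well GFP intensity (488 nm excitation, 500-520 nm emission); 500 nM antisense PNA served as control.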
Epigenetic mod – epigenetic GFP locus derepression in mouse cells; mouse C127i GFP locus derepression, cytometry, 30 h; Potency, µM (titrated, usually from 46.1 µM), for inactives: at the top dose GFP derepression (activation); hit rate 0.09% among 68,000; AID 597; further: % of control where 0% means no effect
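Read-out is the number of GFP-positive cells, scored as fluorescent objects 20 to 120 um wide, reflecting derepression of a silenced CMV-GFP reporter in murine C127i cells after 30 h compound exposure at 37 C.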
p53ts 32C kill – kills p53ts cells at the permissive temperature | Potency, µM (doses to about 46.1 µM), for inactives: at the top dose activity change, negative = cytotoxicity, actives largely listed as cytotoxic | H1299-p53A138V at 32C, ATP luminescence viability, 24 h | hit rate 0.93% among 130,000;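 further: potency means the concentration at half of the fitted maximal effect; 0% = DMSO and -100% = full killing by reference compound; nearly all actives have a fitted effect of over 55% in size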
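Cells: H1299 p53ts (A138V), 600/well, pre-incubated 16–30 h at 37C. Cpd up to 46 uM, 24 h, 32C. Readout: ATPlite luminescence, 20 min RT. Normalization: DMSO vs tamoxifen 100 uM. AC50 by Hill equation.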
Ub-GFP proteasome – ubiquitin-GFP accumulation via proteasome inhibition; Potency, µM (titrated, usually from 45.9 µM), inactives show at the highest dose activation (GFP accumulation), usual class: activators; 67,000 tested, under 10 active; AID 526; Ubiquitin-GFP reporter cells, proteasome inhibition, GFP fluorescence; response scale: untreated = 0%, 10 µM MG-132 = 100%; active means well fitted activation curve with a large enough effect, not every such curve was filed as active; inconclusive means small, poorly fitted or top-dose-only effect, or another doubt; inactive means no such curve, though single readings can be large or run the other way; further: potency means the concentration at half of the fitted maximal effect
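Reporter cells (U2OS, ubiquitin-G76V-GFP fusion) are plated overnight, then treated 4 hr at 37 °C with compound titrations from 46 uM down to 2.9 nM. Activity is scaled against untreated cells and 10 uM MG-132.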
p53ts 39C tox – cytotoxicity in p53ts cells at nonpermissive temperature; H1299-p53A138V viability at 39C, ATP luminescence, 24 h; AID 902; Potency, µM (top dose mostly 46.1 µM), inactives show at the highest dose activity change, negative = cell killing, usual class: cytotoxic; hit rate 1.5% among 130,000; further: potency means the concentration at half of the fitted maximal effect; on the % scale 0 is the no-effect control and ±100 the full control effect; nearly all actives have a fitted effect of over 55% in size
The depositor's hits bear a star; ! = repeats disagree; [ ] = remark or other dose. Unless noted, the call rests on the fitted dose curve; in most records, active means well fitted curve in the direction sought with a large enough effect; inconclusive means small, poorly fitted or top-dose-only effect, or another doubt; inactive means no such curve, though single readings can be large; an effect the other way counts as inactive or inconclusive.

For Cc1c(=O)n(OCc2ccccc2F)c2ccccc2[n+]1[O-] the results were Imprint erasure -17%, HBB splicing 20µM*, Epigenetic mod 13µM*, p53ts 32C kill -11%, Ub-GFP proteasome 2% and p53ts 39C tox -6%.
`CN(C)CCN(Cc1ccco1)C(=O)c1oc2ccccc2c1NC(=O)c1cccc(F)c1` gave Imprint erasure inconclusive, p53ts 32C kill -8% and p53ts 39C tox 10µM*.
O=c1c(-c2ccc3c(c2)OCCO3)coc2cc(O)cc(O)c12 was read as Imprint erasure -55%, HBB splicing 0%, Epigenetic mod -2%, p53ts 32C kill 13µM*, Ub-GFP proteasome 4% and p53ts 39C tox 7.9µM*.
Screening O=C(CSc1cccc2cccnc12)N1CCCC1 returned Imprint erasure -36%, HBB splicing -2%, Epigenetic mod 0.63µM*, p53ts 32C kill 2%, Ub-GFP proteasome 1% and p53ts 39C tox -14%.
`c1ccc(-c2cccc(N3CCC4(CCNCC4)CC3)c2)cc1` gave HBB splicing -2%, Epigenetic mod 2%[9.22 µM], p53ts 32C kill -7%, Ub-GFP proteasome -7% and p53ts 39C tox 16µM*.
`O=C(O)c1ccc(COc2ccc(CO)cc2Cl)cc1` gave Imprint erasure -84%, HBB splicing -2%, Epigenetic mod 3%, p53ts 32C kill -26%, Ub-GFP proteasome -3% and p53ts 39C tox -19%.
For COc1ccc(C(=O)Nc2ccc3c(c2)nc2n3CCSC2)cc1 the results were Imprint erasure -13%, HBB splicing 4%[0.369 µM], Epigenetic mod 5%, p53ts 32C kill 5µM* and p53ts 39C tox 6.3µM*.
Screening COC(=O)c1ccc(CSc2nnc(N)s2)cc1 returned Imprint erasure -32%, HBB splicing 0%, Epigenetic mod 1%, p53ts 32C kill -8%, Ub-GFP proteasome 2% and p53ts 39C tox -12%.
For NC[C@@H]1O[C@H](C23CC4CC(CC(C4)C2)C3)Cc2c1ccc(O)c2O the results were Imprint erasure -31%, HBB splicing 0%, Epigenetic mod 0%, p53ts 32C kill inconclusive, Ub-GFP proteasome -3% and p53ts 39C tox 20µM*.
`COCCOC(=O)/C=C1/NC(=O)CS1` gave Imprint erasure -8%, HBB splicing 2%[57.5 µM], Epigenetic mod 5%, p53ts 32C kill 4%, Ub-GFP proteasome 1% and p53ts 39C tox -5%.
Screening Cc1ccc(CS(=O)(=O)c2ncc(Cl)c(C(=O)Nc3nc4ccc(F)cc4s3)n2)cc1 returned Imprint erasure -25%[10.9 µM], p53ts 32C kill 13µM* and p53ts 39C tox 16µM*.
CCc1ccc(S(=O)(=O)Nc2cccc(-c3ccc(N4CCCCC4)nn3)c2)s1 was read as Imprint erasure -15%[10.9 µM], p53ts 32C kill 13µM* and p53ts 39C tox 16µM*.
`Cc1ccc(C(=O)Oc2c(S(=O)(=O)c3ccccc3)c(C)nn2-c2ccccc2)cc1` gave Imprint erasure -3%[10.9 µM], p53ts 32C kill 10% and p53ts 39C tox -4%.
COc1ccc(OC)c(-c2cc(C(=O)Nc3cnn(Cc4ccc(Cl)cc4Cl)c3)no2)c1 was read as Imprint erasure -12%[10.9 µM], p53ts 32C kill inconclusive and p53ts 39C tox 4µM*.
For O=C(Nc1ccc(S(=O)(=O)Nc2ccccc2)cc1)C1COc2ccccc2O1 (stereo not given) the results were p53ts 32C kill inconclusive and p53ts 39C tox 22µM*.
For CCCOc1ccc(C(=O)Nc2cccc(NC(=O)c3ccc(Cl)cc3Cl)c2)cc1 the results were Imprint erasure -13%[10.9 µM], p53ts 32C kill inconclusive and p53ts 39C tox 7.9µM*.
Screening Cc1cc(C(=O)Nn2cnnc2)cs1 returned Imprint erasure inconclusive, HBB splicing -1%, Epigenetic mod 4%, p53ts 32C kill 0%, Ub-GFP proteasome -1% and p53ts 39C tox 10%.
Screening CCCC(=O)Nc1cccc(-c2nc3cc(C)c(C)cc3o2)c1 returned Imprint erasure -45%, HBB splicing -2%[0.0738 µM], Epigenetic mod -2%, p53ts 32C kill 16µM*, Ub-GFP proteasome inconclusive and p53ts 39C tox inconclusive.
Screening CCOc1ccccc1CNC(=O)CCc1cn(Cc2ccc(Cl)cc2)c2ccccc12 returned Imprint erasure -20%[10.9 µM], p53ts 32C kill 17% and p53ts 39C tox 11%.
`CCOC(=O)c1c(C)[nH]c(C)c1S(=O)(=O)N(C)CC(=O)Nc1cc(Cl)ccc1OC` gave Imprint erasure 21%[10.9 µM], p53ts 32C kill 1% and p53ts 39C tox -14%.
Screening Cc1ccc(SCC(=O)Nc2ccc3oc(-c4cccc(C)c4)nc3c2)cc1 returned Imprint erasure -13%[10.9 µM], p53ts 32C kill -14% and p53ts 39C tox -11%.
Screening COc1ccc(OC)c(-c2nnc3n(CCc4ccccc4)c(=O)c4ccccc4n23)c1 returned Imprint erasure -13%[10.9 µM], p53ts 32C kill 6% and p53ts 39C tox 13µM*.
`Nc1nnc(N2CCCCC2)s1` gave Imprint erasure -4%, HBB splicing 3%[0.369 µM], Epigenetic mod -2%, p53ts 32C kill -4% and p53ts 39C tox 0%.
Screening CCn1c2ccccc2c2cc(CN3CCN(Cc4ccc(OC)c(OC)c4)CC3)ccc21 returned Imprint erasure -16%[10.9 µM], p53ts 32C kill -7% and p53ts 39C tox 25µM*.
For Cc1ccc(CN(Cc2ccco2)C(=O)c2ccc(Cl)cc2Cl)cc1 the results were Imprint erasure -13%[10.9 µM], p53ts 32C kill 3% and p53ts 39C tox inconclusive.
COc1cc2c(C#N)c(N3CCN(c4ccccc4OC)CC3)nc(N)c2c(N)n1 was read as Imprint erasure -22%, HBB splicing -1%, Epigenetic mod -1%, p53ts 32C kill inconclusive, Ub-GFP proteasome -5% and p53ts 39C tox inconclusive.
For N#Cc1cccc(-c2nc(NCc3cccs3)c3ccccc3n2)c1 the results were Imprint erasure 6.3µM*, HBB splicing -1%, Epigenetic mod 0%[9.22 µM], p53ts 32C kill -17%, Ub-GFP proteasome 3% and p53ts 39C tox -24%.
Screening CCOc1ccc(CN2CCN(Cc3ccc4c(c3)c3ccccc3n4CC)CC2)cc1 returned Imprint erasure -19%[10.9 µM], p53ts 32C kill -10% and p53ts 39C tox inconclusive.
Fc1ccc([C@H]2CCNC[C@H]2COc2ccc3c(c2)OCO3)cc1 was read as Imprint erasure -33%, Epigenetic mod 0%, p53ts 32C kill 32µM*, Ub-GFP proteasome 2% and p53ts 39C tox 10µM*.
